Screening data from PubChem BioAssay.
MazF activator: activators of E. coli MazEF toxin-antitoxin RNase; P0AE70; FAM/BHQ RNA-DNA oligo cleavage fluorescence, 5 h; activation, % at 20 µM; hit rate 0.32% among 350,000; AID 504720; in the data active = activation above about 50%
Target sequence (P0AE70 whole entry, looked up): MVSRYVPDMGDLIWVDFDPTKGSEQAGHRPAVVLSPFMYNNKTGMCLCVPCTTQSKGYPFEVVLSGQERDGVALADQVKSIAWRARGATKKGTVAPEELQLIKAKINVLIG
BH1578 lux ind: quorum light induction in luxS cqsA deficient V. cholerae; V. cholerae BH1578 lux reporter, luminescence, 6 h; activation, % at 18.7 µM; hit rate 0.16% among 350,000; in the data active = activation mostly above about 9.7%, no sharp cut-off
Mtb hypoxia inh: inhibitors of hypoxia-regulated fluorescent reporter in Mycobacterium tuberculosis | M. tuberculosis hypoxia-regulated fluorescent reporter, fluorescence | fluorescence inhibition, % (concentration not given with the values) | hit rate 0.1% among 300,000 | AID 1159583; in the data active = fluorescence inhibition mostly above about 23%, no sharp cut-off; inactive = mostly below about 17%
PriA SSB inh: K. pneumoniae PriA-SSBct interaction inhibition; AlphaScreen SSBct-PriA binding, biotinylated peptide; inhibition, % at 33 µM; hit rate 0.6% among 430,000; AID 1272365; in the data active = inhibition mostly above about 37%, no sharp cut-off; inactive = mostly below about 20%;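 also: plate controls were negative control peptide for no effect and reference peptide for full effect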
Numbers without * were called inactive; i = inactive; x = no result shown; + = active, no number; ! = not confirmed by another sample. Compounds with a hit are over-represented: about 0.94% of the library has one in this group of screens.

SMILES | MazF activator | BH1578 lux ind | Mtb hypoxia inh | PriA SSB inh
Brc1ccc2nc(-n3ccnc3)nc(-c3ccccc3)c2c1 | x | x | x | -14
CSc1ccc(/C=C/C(=O)OCC(=O)N2CCN(S(=O)(=O)c3ccc(C)cc3C)CC2)cc1 | -12 | i | 7 | 2
c1coc(-c2nc(-c3ccco3)c(-c3ccco3)nc2-c2ccco2)c1 | 6 | i | 1 | 43*
Cc1c([N+](=O)[O-])cc(S(=O)(=O)NCCOc2ccc(F)cc2)cc1[N+](=O)[O-] | x | x | x | 20
COCCNC(=O)NCC1CCN(C(=O)OC)CC1 | x | x | x | -23
Cc1ccc(S(=O)(=O)NN=C2CCC(C(C)(C)C)CC2)cc1[N+](=O)[O-] (stereo not drawn) | 115* | 0 | 1 | -11
O=C(NCCOc1ccc(-c2ccccn2)nn1)[C@H]1CC(=O)N(c2cccc(Br)c2)C1 | x | x | x | 100*
Cc1cc(Cl)ccc1NC(=O)CSc1cccc2cccnc12 | x | x | x | 47
CCNc1sc(C(=O)c2cccs2)c(N)c1-c1nc2ccccc2s1 | 6 | 3 | 8 | 55*
COc1ccc(Br)cc1C1NC(=O)NC(C)=C1C(=O)N(C)C (stereo not drawn) | -1 | -1 | 8 | -5
Cc1c(-n2c(-c3ccccc3)csc2=NC(=O)c2ccccc2)c(=O)n(-c2ccccc2)n1C | x | x | x | 44*
Cc1noc(-c2c(NC(=O)[C@@H]3COc4ccccc4O3)sc3c2CCOC3)n1 | x | x | x | -3
COc1ccccc1-c1ccc(=O)n(CC(=O)Nc2ccc(S(=O)(=O)Nc3ncccn3)cc2)n1 | x | x | x | -10
Cc1cc(C)c(N2CCN(S(=O)(=O)N(C)C)CC2)c(C)c1 | x | x | x | -19
O=C(Cc1cccs1)Nc1cnoc1 | x | x | x | -8
CCN(c1ccc(NS(=O)(=O)c2cc(Cl)ccc2Cl)cc1)C(C)C | -2 | i | 11 | 40*
O=C(c1ccc(-n2cccc2)cc1)N1CCN(Cc2csc(-c3ccccc3)n2)CC1 | x | x | x | 29*
N#Cc1nc(-c2ccco2)oc1N1CCCC1 | 0 | 0 | 5 | 0
Nc1ccc(C(=O)NN=C/C=C/c2cccc([N+](=O)[O-])c2)cc1 | x | x | x | 21
CCOC(=O)[C@H]1[C@H]2COc3ccccc3[C@@H]2N2C(=O)CN(Cc3ccc(C)cc3)C(=O)[C@@]12C | 542* | 4 | x | -5
COc1ccc(C(=O)NCc2ccsc2)c(OC)c1 | x | x | x | -12
COC(=O)C1=C(C(=O)OC)SC2(S1)C(C(=O)OC)=C(C(=O)OC)Sc1c2ssc1=O | -25 | i | x | 96*
CCc1ccccc1NC(=O)CSc1nnc(-c2ccccn2)n1Cc1ccco1 | x | x | x | 54*
CSc1ccc(-c2noc(-c3ccc(CS(=O)(=O)c4ccc(C)cc4)o3)n2)cc1 | x | x | x | -13
COc1ccc(-c2cnc(SCC(=O)Nc3nc(C)cs3)n2Cc2ccco2)cc1 | x | x | x | 30*
SMILES | MazF activator | BH1578 lux ind | Mtb hypoxia inh | PriA SSB inh
N#Cc1nc(-c2ccco2)oc1N1CCN(c2cccc(Cl)c2)CC1 | -4 | i | 3 | 50*
COc1cc(C(=O)NC(=S)NNC(=O)c2cnccn2)cc(OC)c1OC | -1 | 0 | 9 | 82*
O=S(=O)(/C=C/c1ccccc1)N1CCN(c2cc(C(F)(F)F)ncn2)CC1 | x | x | x | -7
CN(C)c1ccc(N/C=C/C(=O)c2ccccc2)cc1 | 154* | 0 | 7 | 34
FC(F)Sc1ccc(NC(=S)NCc2ccccc2)cc1 | 5 | 0 | 6 | -36
COc1ccc2c(c1)C(=NN)c1cc(OC)ccc1-2 | 0 | -1 | 6 | 47*
O=[N+]([O-])c1cccnc1SCc1ccccc1 | -18 | -1 | -7 | 48*
CCCc1cc(-n2ccnc2)n2c(nc3ccccc32)c1C#N | 82* | i | x | -13
CCOc1ccc(NC(=O)CN(C)C(=O)c2ccc(OCc3ccccc3)c(OC)c2)cc1OCC | -5 | i | 4 | 42*
O=C(c1ccc(F)cc1F)N1CCC(c2nnc(-c3ccc(F)cc3)o2)CC1 | x | x | x | -9
Cc1cc(C(=O)Nc2nc(-c3ccccn3)cs2)n(C)n1 | x | x | x | 118*
O=C(COC(=O)c1cccc(-n2cnnn2)c1)c1ccc(F)cc1 | 1 | 0 | 7 | -6
N#Cc1nc(-c2ccccc2F)oc1N1CCCCCC1 | x | x | x | 86*
CCOC(=O)N1CCC(Nc2cc(C)nc3c(-c4ccccc4OC)c(C)nn23)CC1 | -14 | 1 | 2 | 104*
COc1ccc(CCC(=O)NCCOc2ccc3c(c2)OCO3)cc1 | x | x | x | 4
C=CCNc1sc(C(=O)c2ccccc2)c(N)c1-c1nc2ccccc2s1 | 10 | 0 | -82 | 54*
CCn1c(=O)c(C(=O)CN2c3ccccc3CC2C)c(N)n(Cc2ccccc2)c1=O (stereo not drawn) | 2 | 0 | 9 | 39*
CCN(CC)c1ccc(/C=C2\C(=O)c3ccc(C(=O)O)cc3C2=O)cc1 | 52* | 0 | 4 | 0
O=C(Cc1n[nH]c(=O)[nH]c1=O)N/N=C/c1c(O)ccc2ccccc12 | 71* | 0 | x | x
CCc1nnc(NC(=O)c2ccccn2)s1 | x | x | x | 104*
C[C@H](NCc1nc2c([nH]1)c(=O)n(C)c(=O)n2C)c1ccccc1 | x | x | x | -18
COc1ccc(N2CCCS2(=O)=O)cc1NC(=O)C(=O)NCc1ccc2c(c1)OCO2 | x | x | x | 1
CCOn1c(=O)c(-c2cc3ccccc3o2)[n+]([O-])c2ccccc21 | 741* | -1 | 11 | -10
CC(=O)c1ccc(NC(=O)CNc2cc(S(=O)(=O)N3CCOCC3)ccc2N2CCCC2)cc1 | 5 | i | -1 | -7
Nc1nc(-c2ccccn2)nc(N)c1Cc1ccccc1F | 7 | 0 | 11 | 95*
SMILES | MazF activator | BH1578 lux ind | Mtb hypoxia inh | PriA SSB inh
CCCC(=O)Nc1cc(=O)n(C)c(=O)n1C | -3 | 0 | -1 | -20
c1ccc(-c2nn3c(-c4ccncc4)nnc3s2)nc1 | x | x | x | 59*
O=C(CCn1nnc2ccccc2c1=O)NCc1ccncc1 | x | x | x | -6
C(=C\c1ccccc1)/CSc1nnc(-c2ccccn2)n1Cc1ccco1 | 2 | x | x | 68*
COC(=O)c1ccc(Oc2coc3cc(OCC(=O)c4ccc(Cl)cc4)ccc3c2=O)cc1 | x | x | x | -9
O=C(c1ccco1)N1CCN(c2nc(C3CC3)nc3c2nnn3Cc2ccccc2Cl)CC1 | -11 | 1 | x | 1
O=C(NNC(=O)c1c(F)cccc1Cl)c1ccc(=O)n(Cc2ccc(Cl)cc2)c1 | x | x | x | 5
Ic1cccc2cccnc12 | x | x | x | 33
O=C(Cc1ccccc1)Nc1ccc(-c2ccc3nnc(-c4ccccn4)n3n2)cc1 | x | x | x | 95*
O=[N+]([O-])c1ccc(/C=N/Nc2ccnc3cc(Cl)ccc23)o1 | -10 | i | x | x
COc1cc(/C=C(\C#N)c2nc3ccccc3[nH]2)ccc1OC(=O)c1ccco1 | 56* | 0 | -6 | -7
CCOc1ccc(OCC(=O)Nc2ccc(OC)cc2)cc1 | -5 | 0 | 3 | -19
O=S(=O)(NCCNc1ccc(Nc2ccccn2)nn1)c1ccccc1Cl | x | x | x | 89*
Nc1nc(-c2ccccn2)nc(N)c1Cc1ccc(Cl)cc1Cl | -8 | i | 10 | 54*
CCOc1ccccc1C(=O)NCC(=O)NNC(=O)c1cccc(S(=O)(=O)Nc2ccc(OC)cc2)c1 | -13 | 536* | -3 | -15
COc1ccccc1N1CCN(CCNC(=O)c2cccs2)CC1 | x | x | x | -13
Cc1cccc(CC(=O)NCC(O)c2ccsc2)c1 (stereo not drawn) | x | x | x | 5
CN1CCN(c2ccc(C(=O)c3ccc(Br)cc3)cc2[N+](=O)[O-])CC1 | -4 | -6 | -5 | 43*
CN1c2ccccc2C(C)(C)C12C=Nc1c(cc(N3CCOCC3)c3ccccc13)O2 (stereo not drawn) | -3 | -7 | x | -2
CCCN1CCCc2cc(CCNC(=O)c3c(F)cccc3F)ccc21 | x | x | x | 54*
COc1ccc(S(=O)(=O)Nc2ccccc2C(=O)O)cc1OC | x | x | x | -13
O=C(NCCC(c1ccccc1)c1ccccc1)C(=O)Nc1ccncc1 | x | x | x | 47*
COc1cc(OC)c2c(-c3ccccc3)cc(=O)oc2c1C(CCN1CCOCC1)c1ccc(N(C)C)cc1 (stereo not drawn) | 1 | i | x | 39*
